Screens as filed in PubChem.
GDH-TPI inh: GDH-TPI coupling enzyme inhibitors, primary screen, artefact control for M. tuberculosis FBA inhibitor project, biochemical, absorbance, full deck. inhibition, % at 4.8 µM. AID 588335, 2011. GDH-TPI coupled enzyme counterscreen, NADH absorbance. actives 1.2% (n = 360,000); in the data active = inhibition above about 30%;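 note: 0% = DMSO wells and 100% = wells lacking the enzyme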
Y pestis TopoI: Yersinia pestis topoisomerase I inhibitors, primary screen, biochemical, cleavage product accumulation, plate reader, single point; Y. pestis Topo-I cleavage product accumulation; AID 504884, 2011; actives 0.064% (n = 360,000); activity, % at 10 µM; DNA topoisomerase I (Yersinia pestis CO92); in the data active = activity above about 50%, passing the limit was not always enough
PrPC TRFRET: inhibitors of human cell surface prion protein PrPC, primary screen, cell-based, TR-FRET; AID 720596, 2013; inhibition, % at 13.8 µM; actives 0.43% (n = 370,000); TR-FRET read-out; Major prion protein (Homo sapiens), P04156; in the data active = inhibition above about 24%; note: 0% = median of the test wells and 100% = reference compound wells
Mtb hypoxia rep: PubChem AID 1159583; fluorescence inhibition, % (concentration not given with the values); M. tuberculosis hypoxia-regulated fluorescent reporter, fluorescence; actives 0.1% (n = 300,000); in the data active = fluorescence inhibition mostly above about 23%, no sharp cut-off; inactive = mostly below about 17%
Mtb FBA inh: Mtb FBA enzyme inhibitors, primary screen, biochemical, fluorescence, strain H37Rv; Fructose-bisphosphate aldolase (Mycobacterium tuberculosis (strain ATCC 25618 / H37Rv)), …; purified M. tuberculosis FBA, fluorescence read-out; inhibition, % at 1 µM; actives 2.3% (n = 360,000); AID 588726, 2011; in the data active = inhibition above about 27%;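 note: 0% = vehicle and 100% = reference inhibitor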
Target sequence (P9WQA3 whole entry, looked up): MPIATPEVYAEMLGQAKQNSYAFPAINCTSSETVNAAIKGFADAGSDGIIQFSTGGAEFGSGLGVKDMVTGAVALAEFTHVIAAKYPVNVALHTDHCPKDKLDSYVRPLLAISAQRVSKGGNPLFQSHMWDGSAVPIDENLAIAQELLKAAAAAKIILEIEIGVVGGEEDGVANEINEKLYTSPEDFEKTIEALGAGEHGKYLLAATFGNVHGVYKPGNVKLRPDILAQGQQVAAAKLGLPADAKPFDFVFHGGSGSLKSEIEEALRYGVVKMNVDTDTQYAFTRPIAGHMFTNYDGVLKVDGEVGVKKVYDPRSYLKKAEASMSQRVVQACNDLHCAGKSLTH
PrP UTR inh: inhibition of PrP 5' UTR reporter expression | AID 488862, 2010 | cell-based PrP 5' UTR mRNA reporter, plate reader | actives 0.35% (n = 340,000) | inhibition, % (test concentration not listed); in the data active = inhibition above about 52%; note: 0 = median of the neutral control wells
The depositor's hits bear a star; x = not tested or not shown; + = active, no number. This is a sample that favours compounds with a hit; in the whole collection about 3.8% have one here.

SMILES | GDH-TPI inh | Y pestis TopoI | PrPC TRFRET | Mtb hypoxia rep | Mtb FBA inh | PrP UTR inh
CCOC(=O)C1C2COc3ccc(OC)cc3C2N2C(=O)CN(Cc3ccc(Cl)cc3)C(=O)[C@@]12C (stereo partly drawn) | x | x | x | 18 | x | x
CCS(=O)(=O)c1nc(S(=O)(=O)c2ccc(C)cc2)c(N2CCCC2)s1 | 34* | -3 | -4 | -3 | 0 | -17
N#Cc1c(-c2cccnc2)c2c([nH]c1=O)-c1ccccc1OC2 | 14 | 6 | -13 | 10 | + | -12
C=CCNC(=O)CSc1nc2sc3c(c2c(=O)n1CCCOC)CCC3 | 35* | -5 | -2 | 14 | 11 | -18
CCSc1ccc(C2C3C(=O)N(CC)C(=O)C3[C@]3(C(=O)OC)CCCCN23)cc1OC (stereo partly drawn) | x | x | x | 13 | x | x
O=C(O)c1ccc(N/N=C/c2cn(Cc3ccc(F)cc3)c3ccccc23)cc1 | 44* | -12 | 12 | x | 12 | -7
O=C1C2C3C=CC(C4CC34)C2C(=O)N1/N=C/c1ccc(-c2ccc(Cl)cc2[N+](=O)[O-])o1 (stereo not drawn) | 37* | 6 | -9 | x | -1 | -20
CCOC(=O)C1=C(C)N=c2sc(=Cc3cc(OC)c(OC)c(OC)c3)c(=O)n2C1/C=C/c1ccccc1 (stereo not drawn) | x | x | x | 8 | x | x
Cc1noc(/C=C/N(C)C)c1S(=O)(=O)N1CCCC(C(=O)Nc2ccc3c(c2)OCO3)C1 (stereo not drawn) | 30 | 1 | 7 | x | 5 | 7
CNC(=O)c1cc2c(s1)CCCCCC2 | 3 | -2 | 4 | 7 | 8 | -64
CCOC(=O)/C(C#N)=C/N=c1ccc(C)cn1C | 39* | 1 | -5 | x | 2 | -41
Cc1c(Cc2ccccc2)c(=O)oc2c(CN(C)C)c(O)c(Cl)cc12 | 17 | 10 | -4 | 6 | + | -17
CCOC(=O)C1=C(C)N=c2sc(=Cc3ccc(OC(C)=O)cc3)c(=O)n2C1/C=C/c1ccccc1 (stereo not drawn) | x | x | x | 3 | x | x
c1cn2c(-c3ccoc3)cncc2n1 | 3 | -1 | -4 | x | 26 | x
COc1ccc(S(=O)(=O)NN=C(C)c2ccc(C)o2)cc1 | x | x | x | 5 | x | x
CCN(CC)C(=O)CSc1nc2c(sc(=S)n2-c2ccccc2)c(=O)n1-c1ccc(OC)cc1OC | 3 | 15 | 3 | 2 | + | -22
O=c1c2ccccc2nc(/C=C/c2ccc(O)c(O)c2)n1-c1ccccc1 | 43* | -5 | -19 | -3 | -6 | -16
COc1ccc(/C=C2\SC(=O)N(CC(=O)NC3C=CS(=O)(=O)C3)C2=O)cc1 (stereo not drawn) | 48* | 0 | -7 | 0 | -3 | 7
COc1ccc2cc(/C(C)=N/NC(=O)C3CC3)ccc2c1 | 2 | 4 | 5 | x | + | -90
CCOc1ccc2ccccc2c1C(=O)NC1C(=O)N2C1SC(C)(C)C2C(=O)O (stereo not drawn) | x | x | x | 9 | x | x
O=c1oc2ccccc2cc1-c1nc2ccccc2o1 | 60* | 1 | -6 | 8 | + | -57
CCCCC1(C)Nc2ccccc2-c2nc3ccccc3n21 (stereo not drawn) | 8 | -7 | 6 | 11 | + | -77
CCN1C(=O)C2C(c3ccc(-c4cccc(Cl)c4)cc3)N3CCCC[C@@]3(C(=O)OC)C2C1=O (stereo partly drawn) | x | x | x | -2 | x | x
Cc1nc2nc(N)nc(OCc3ccccc3)c2nc1C | 7 | 11 | -6 | 8 | 161* | x
CC(C)C(=O)Nc1cccc(-c2cn3ccccc3n2)c1 | 8 | 6 | 8 | -4 | 1 | -10
CC(CC(=O)c1ccccc1)=NCCCN=C(C)CC(=O)c1ccccc1 | 60* | 13 | -3 | x | -2 | x
COc1cc(/C=N/NC(=S)N/N=C/c2cc(OC)c(OC)c(OC)c2)cc(OC)c1OC | 45* | -12 | -6 | x | 1 | -36
CCN1CCN(c2oc(COc3ccc(Cl)cc3)nc2C#N)CC1 | -3 | 22 | -4 | 9 | 3 | -12
O=C(NNC(=O)c1ccncc1)Nc1ccc(N=Nc2ccccc2)cc1 | 37* | -6 | 1 | 11 | -2 | -45
CC(=NNc1ccc(Cl)cc1)c1cnnc(-c2ccccc2)n1 | x | x | x | 7 | x | x
